A549 viability: Nrf2 qHTS screen for inhibitors: counterscreen for cytotoxicity; A549 ARE-Fluc cells, CellTiter-Fluor viability, 18-24 h; Potency, µM (titrated, usually from 46 µM), most hits filed as inhibitors; 390,000 tested, 0.16% active
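A549 ARE_Fluc cells in 5% FBS OPTI-MEM were exposed to compounds in concentration-response for 18-24 h at 37 deg C. Viability was read by CellTiter-Fluor fluorescence (Ex 405/Em 525) after 30 min, before the luciferase read.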
Nrf2 ARE act: qHTS of Nrf2 Activators. Potency, µM (top dose mostly 46.1 µM), usual class: activators. AID 624171, 2012. AREc32 ARE-luciferase reporter (MCF7-derived line), luminescence, 24 h. 410,000 tested, 0.31% active; also: nearly all actives have a fitted effect of over 65% in size
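Luciferase luminescence (Steady-Glo, 30 min at room temperature) served as the read-out of ARE activation in AREc32 cells treated with compounds for 24 hr at 37 deg C.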
TGFb SMAD3 inh: qHTS for Inhibitors of TGF-b; 410,000 tested, 1.2% active; Potency, µM (highest dose often 46.1 µM), usual class: inhibitors; HepG2 CAGA-GFP TGF-b/SMAD3 reporter, GFP fluorescence, 18 h; TGF-beta stimulated, 500 pg/mL final; also: nearly all actives have a fitted effect of over 65% in size
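Using HEPG2 CAGA-GFP reporter cells at 1000 cells/well, we pinned test compounds, stimulated with recombinant TGF-beta (500 pg/mL final) and measured total well GFP after 18 h.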
HepG2 viability: qHTS for Inhibitors of TGF-b: Cytotox Counterscreen | HepG2 CAGA-GFP viability, ATP luminescence, 18 h | Potency, µM (top dose mostly 46.1 µM), most hits filed as cytotoxic | 410,000 tested, 0.76% active
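HepG2 CAGA-GFP cells (1000/well, DMEM with 1% FBS) received compound, then TGF-beta at 500 pg/mL final, and were incubated 18 hours at 37 degrees C. Viability was read by CellTiter-Glo luminescence. Media-only wells were set as complete cell-killing and DMSO as no toxicity.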
Nrf2 block: Nrf2 qHTS screen for inhibitors | 360,000 tested, 2.1% active | A549 ARE-Fluc reporter, luciferase luminescence, 18-24 h | Potency, µM (doses to about 46 µM), usual class: inhibitors; also: nearly all actives have a fitted effect of over 60% in size
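A549 ARE_Fluc cells, 5000/well, 5% FBS OPTI-MEM; compounds in dose-response, 18-24 h at 37 °C/5% CO2; CellTiter-Fluor viability read (Ex 405/Em 525), then BugLite luciferase luminescence = Nrf2 activity.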
Numbers stand for hits; n = inactive; u = inconclusive; x = no result given; [ ] = another dose, or the depositor's remark. Rows were chosen to be rich in hits. Some 3.6% of all compounds tested hit in one or more screens of this group. Calls follow the shape of the dose curve; as a rule, active = well fitted curve in the direction sought with a large enough effect; inconclusive = small, poorly fitted or top-dose-only effect, or another doubt; inactive = no such curve, though single readings can be large; an effect the other way counts as inactive or inconclusive.

SMILES	A549 viability	Nrf2 ARE act	TGFb SMAD3 inh	HepG2 viability	Nrf2 block
COC(=O)c1ccc(NC(=O)c2nc(S(=O)(=O)Cc3ccccc3F)ncc2Cl)cc1	x	x	6.31µM	12.6µM	x
COc1ccc(CC(=O)Nc2ccc(N3CCN(c4ccc(OC)cc4)CC3)c(C#N)c2)cc1	n	n	n	n	u
CCC(C(=O)Nc1ccc(C)c(Cl)c1)n1c(=O)c(-c2ccccc2NC(C)=O)nc2ccccc21 (stereo unspecified)	n	n	13µM	n	n
COCCNc1nc(N)c([N+](=O)[O-])c(NC2CCCCC2)n1	n	n	n	n	n
c1ccc2nccnc2c1	x	x	2.82µM	3.98µM	x
Cc1nn(Cc2ccc(C(=O)NC(C)(C)C)o2)c(C)c1Br	n	n	n	n	18µM
COCC(C)n1c(C)cc(C(=O)CSc2ccc(NC(C)=O)cc2)c1C (stereo unspecified)	n	n	n	n	x
FC(F)(F)c1cccc(N2CCN(c3ccc4nnc(-c5ccccc5)n4n3)CC2)c1	u	n	n	n	16.4µM
Cc1ccc(/C=C2\CCOC2=O)cc1	n	n	n	n	n
NC(Cc1ccc(C(F)(F)F)cc1)c1csc(NC(=O)Nc2ccccc2Oc2ccccc2)n1 (stereo unspecified)	x	n	11.2µM	10µM	x
Cc1cccc2sc(N(CCN(C)C)C(=O)/C=C/c3cccs3)nc12	u	11µM	u	n	n
C[C@@H]1CN([C@H](C)CO)C(=O)c2c(c3ccccc3n2C)-c2ccccc2CO[C@@H]1CN(C)C(=O)Nc1ccc2c(c1)OCO2	x	n	n	n	x
CC(C)CCN1C(Nc2ccccc2)=NC[C@@H]1CC(C)C	n	n	n	n	n
CCN1CCN(c2cc(N3CCN(C(=O)c4ccco4)CC3)c3c4c(onc24)-c2ccccc2C3=O)CC1	u	n	n	25.1µM	n
COc1cccc(-c2cnc3c(NC=O)cc(-c4ccc(N5CCN(C)CC5)cc4)cn23)c1	x	n	u	n	x
CN1C(=O)Cc2cc(S(=O)(=O)CCC(=O)Nc3ccc(Cl)c(C(F)(F)F)c3)ccc21	n	n	u	n	n
CCc1ccc2[nH]c(=O)c(C(c3nnnn3CC3CCCO3)N3CCCc4ccccc43)cc2c1 (stereo unspecified)	u	n	n	n	23.1µM
O=c1oc2ccccc2cc1-c1nc(-c2cccc(Cl)c2)cs1	n	n	n	n	x
Cc1c(C)c2ccc(OC(C)C(=O)NCCc3c[nH]c4ccccc34)cc2oc1=O (stereo unspecified)	n	n	n	n	n
Cc1cc(C)nc(Nc2nc(=O)c3ccccc3s2)n1	n	n	u	n	n
CNc1ccc(Br)cc(C(=O)/C=C/c2cc(OC)ccc2OC)c1=O	u	14.1µM	15.8µM	n	u
Nc1ncnc2c1ncn2[C@@H]1O[C@H](CNC(=O)OC[C@@H](N)Cc2ccccc2)[C@@H](O)[C@H]1O	x	n	n	n	x
COc1ccc(C(=O)/C=C2/C(=O)Nc3ccccc32)cc1	n	u	u	14µM	n
Cc1c(/C=N/NC(=O)c2ccccc2O)c2ccccn2c1C(=O)c1ccc(F)cc1	18µM	n	u	n	21µM
O=C(NCCc1ccccc1)c1ccc(CS(=O)Cc2cccc(Cl)c2)o1 (stereo unspecified)	n	n	n	n	n
SMILES	A549 viability	Nrf2 ARE act	TGFb SMAD3 inh	HepG2 viability	Nrf2 block
Cc1cccc(-c2nc3c4ccccc4nc(NCc4ccc(F)cc4)n3n2)c1	n	n	n	n	u
CN(Cc1ccc(F)cc1)C(=O)c1cccc(S(=O)(=O)N2CCN(c3ccccc3)CC2)c1	n	n	n	n	23µM
CN(C)Cc1c(C(=O)N/N=C/c2cccc(OCc3c(F)cccc3Cl)c2)nnn1-c1nonc1N	n	n	n	n	3.66µM
CC(=O)N1CCc2c(sc3c2c(=O)n(CCc2ccccc2)c(=O)n3CC(=O)Nc2ccc(C)c(F)c2)C1	n	n	n	n	u
CC[n+]1c(/C=C/c2ccc(OC)c(OC)c2)ccc2ccccc21	n	n	n	n	u
CCOC(=O)c1cnc2cc(C(F)(F)F)ccc2c1N1CCN(c2ccc(F)cc2)CC1	n	n	n	n	n
CCOc1cc(-c2nc(-c3ccc(-c4ccc(OC)cc4)nc3OC)no2)cc(OCC)c1OCC	n	n	n	n	n
CNC(=S)N1CCN(c2nc(-c3cccc(OC)c3)cs2)CC1	n	n	n	n	18µM
CCOc1cccc2sc(N(CCN(C)C)C(=O)CCS(=O)(=O)c3ccccc3)nc12	n	n	n	n	n
CSc1nn(CC(=O)Nc2cc(C)ccc2C)c(N)c1S(=O)(=O)c1ccccc1	n	n	n	n	20.6µM
CCCC(=O)Nc1sc2c(c1C#N)CC(C)(C)NC2(C)C	n	n	n	n	n
Cc1cccc(C)c1NC(=O)c1cccc(C(=O)Nc2c(C)cccc2C)n1	n	n	n	n	u
Cc1c(Oc2ccc(C(F)(F)F)cc2[N+](=O)[O-])ccc2c3c(c(=O)oc12)CCC3	n	n	n	n	u
CC1Cc2ccccc2N1S(=O)(=O)c1cccc(C(=O)NCc2ccccn2)c1 (stereo unspecified)	n	n	u	20µM	u
Oc1ccc(Nc2nc(N3CCCC3)c3ccccc3n2)cc1	u	n	u	11.2µM	u
CC1CCN(S(=O)(=O)c2ccc3c(ccn3CCC(=O)N3CCCCC3)c2)CC1	n	n	n	n	n
COc1ccccc1-c1nn(-c2ccccc2)cc1C(=O)NC1CC1	n	n	n	n	n
O=C(NC1CCCCC1)C(c1ccc(F)cc1)N(Cc1ccco1)C(=O)CN1C(=O)c2ccccc2S1(=O)=O (stereo unspecified)	n	n	n	n	n
Cc1ccc(C)c(N2CCN(C(=O)C3CCN(C(=O)c4cc5sccc5n4C)CC3)CC2)c1	u	n	10µM	n	21µM
O=C(Nc1ccc(C(F)(F)F)cc1)c1cc(S(=O)(=O)NCC2COc3ccccc3O2)ccc1F (stereo unspecified)	n	n	n	17.8µM	u
COc1ccc(CN(C2CC2)S(=O)(=O)c2ccccc2Br)cc1	n	n	n	n	16µM
O=C(Nc1ccc(CN2CCS(=O)(=O)CC2)cc1)c1ccc(C(F)(F)F)cc1	n	n	n	n	18µM
c1cncc(C(c2nnnn2C2CCCCC2)N2CCCCC2)c1 (stereo unspecified)	n	n	n	n	n
COC(=O)C(Cc1c[nH]c2ccccc12)NC(=O)COc1ccc(Cl)cc1Cl (stereo unspecified)	n	n	11µM	n	n
O=C(C[n+]1cn(C(F)F)c2ccccc21)c1ccc(OC(F)F)cc1	n	n	n	n	u
SMILES	A549 viability	Nrf2 ARE act	TGFb SMAD3 inh	HepG2 viability	Nrf2 block
Cc1cc(C)c(Cn2c(=O)n(CCC(=O)NCCc3ccccc3)c(=O)c3ccccc32)c(C)c1	n	n	u	n	n
Cc1ccc(C)c(C(=O)N2CCC(c3nc4c(nnn4Cc4ccccc4)c(=O)[nH]3)CC2)c1	n	n	11µM	n	n
CCN1CCN(c2cc(C)c3cc(NC(=O)c4cc(Br)ccc4Cl)ccc3n2)CC1	n	n	u	10µM	n[9.27 µM]
Cc1cc(NC(=O)CCS(=O)(=O)c2nc(-c3ccccc3)cc(C(F)(F)F)n2)no1	n	n	u	n	x
Nc1nc(SCC(=O)Nc2ccccc2-c2ccccc2)n[nH]1	n	n	n	n	n
Cc1cc(Br)ccc1Nc1nc(N)nc(N)c1N=O	n	n	n	n	n

Screening data: PubChem, National Center for Advancing Translational Sciences (NCATS)
